This is part of a sample that, as a whole, favours compounds with a hit. Of some 79,000 tested, about 15% had one in any assay. A number with no mark means an inactive call. Calls of active or inactive are those of the source. Cut-off read from the data, not from the text of the source: active = growth inhibition above about 70%; inactive = the rest.
Tests used:
[1] = NCI Yeast Anticancer Drug Screen. Data for the rad50 strain (AID 155);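 note: 0% = growth of vehicle-only cultures of the same strain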; settings: S. cerevisiae rad50 strain growth inhibition; at 50.0 µM; active compounds read high
Outline: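 Compounds were tested on a yeast strain with an engineered DNA damage repair alteration; the reported value is growth inhibition normalised to vehicle treatment.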

[2] = NCI Yeast Anticancer Drug Screen. Data for the mec2-1 strain (AID 157); settings: S. cerevisiae mec2-1 strain, at 50.0 µM, active compounds read high
Outline: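 Each compound was tested on mec2-1 yeast, a strain altered in DNA damage repair or cell cycle control. Growth inhibition is reported relative to vehicle.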

[3] = NCI Yeast Anticancer Drug Screen. Data for the sgs1 mgt1 strain (AID 161);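 note: 0% = growth of cultures given vehicle only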; settings: S. cerevisiae sgs1 mgt1 strain, at 50.0 µM, active compounds read high
Outline: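 Genetically altered yeast, compound exposure, growth inhibition relative to vehicle.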

[4] = NCI Yeast Anticancer Drug Screen. Data for the cln2 rad14 strain (AID 165);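 note: 0% = growth equal to vehicle treated cultures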; settings: S. cerevisiae cln2 rad14 strain, at 50.0 µM, active compounds read high
Outline: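 Test compounds were added to cln2 rad14 yeast cultures; inhibition of growth was then determined by comparison with vehicle treatment.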

[5] = NCI Yeast Anticancer Drug Screen. Data for the bub3 strain (AID 167); settings: S. cerevisiae bub3 mutant strain, at 50.0 µM, active compounds read high
Outline: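 Growth of a checkpoint-deficient yeast mutant is measured after compound exposure. Values represent inhibition relative to vehicle.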

[6] = NCI Yeast Anticancer Drug Screen. Data for the mlh1 rad18 strain (AID 175); settings: S. cerevisiae mlh1 rad18 strain growth inhibition; at 50.0 µM; active compounds read high
Outline: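 Inhibition values reflect reduced growth of mutant yeast versus vehicle-treated controls following compound exposure; the mutations affect DNA damage repair.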

SMILES	growth inhibition [1]	growth inhibition [2]	growth inhibition [3]	growth inhibition [4]	growth inhibition [5]	growth inhibition [6]
CCN(CC)CCC(=O)c1cnc(-c2ccccc2)nc1C	7.35%	35.1%	38.7%	2.5%	17.5%	20.1%
CN1/C(=C\N=O)C(C)(C)N(O)C1(C)C	16.6%	-13.9%	2.55%	17.2%	5.85%	-85.7%
CC(C)CC(CC(C)C)OB(OC(CC(C)C)CC(C)C)OC(CC(C)C)CC(C)C	-27.8%	-15.3%	-14.6%	10.9%	-0.3%	-7.8%
O=C(O)C#Cc1cccc(Cl)c1	-20.4%	-24.3%	-14.1%	-9.9%	-16.5%	-12.8%
COc1nnc(-c2ccccc2)c(-c2ccccc2)n1	13.2%	20.3%	-2.25%	-9.6%	25.5%	6.5%
O=C(Nc1c(Cl)cccc1Cl)OCc1ccco1	7.5%	-10.6%	24.1%	3.15%	23.4%	19.6%
c1ccc(P(CCCP(c2ccccc2)c2ccccc2)c2ccccc2)cc1	-15.7%	21.4%	-24.6%	38.4%	-0.05%	-15.8%
COc1ccc(OC)c(C2=CCCCCC2)c1	7.6%	-6.15%	3.1%	-22.1%	-7.85%	13.5%
Cc1cc(Br)c2c(c1N)C(=O)c1ccccc1C2=O	23.6%	35%	31.4%	-7.75%	7.1%	15.6%
O=C(C[n+]1cccc(C(=O)Nc2ccc(Cl)cc2)c1)Nc1ccccc1	-10.9%	-13.7%	-2.45%	15.2%	-4.35%	0.65%
CCOC(=O)C(CN(CC)CC)c1ccccc1 (stereo not drawn)	-1.15%	-6.35%	-3.25%	1.8%	1.95%	10.3%
COc1cc2c[n+]3c4c(cccc4c2cc1OC)CC3	5.75%	0.55%	1.15%	-2.7%	3.2%	-13.7%
O=C1CSC(c2ccccc2Br)N1c1nncs1 (stereo not drawn)	-5.05%	-5.7%	1.95%	0.9%	13.6%	7.75%
CSC(SC)[P+](c1ccccc1)(c1ccccc1)c1ccccc1	94.1% (active)	93.9% (active)	90.7% (active)	93.5% (active)	91.2% (active)	93.5% (active)
[Fe+2].[Fe+2].c1ccc2c(c1)-c1nc-2nc2[n-]c(nc3nc(nc4[n-]c(n1)c1ccccc41)-c1ccccc1-3)c1cc3c4nc5nc(nc6[n-]c(nc7nc(nc([n-]4)c3cc21)-c1ccccc1-7)c1ccccc61)-c1ccccc1-5	-5.95%	-18.9%	-14.2%	-23%	6.75%	2.35%
CCC1C(C#N)=C(O)NC(O)=C1C#N	25.8%	6.1%	11.8%	8.6%	19.2%	-1.65%
C#CCOC(=O)C(N)CC(N)=O (stereo not drawn)	-13.8%	-21.9%	-40.6%	-11.8%	-26.6%	-17.2%
Nc1cccc2cccc(N)c12	51.9%	2.1%	41.5%	15.3%	9.65%	45%

SMILES	growth inhibition [1]	growth inhibition [2]	growth inhibition [3]	growth inhibition [4]	growth inhibition [5]	growth inhibition [6]
N#CCCOCC(COCCC#N)(COCCC#N)COCCC#N	-11.9%	-24.4%	-7.55%	10%	-12.9%	-2.25%
COc1ccc2nccc(C(=O)CCC3CCN(C(=O)c4ccc([N+](=O)[O-])cc4)CC3C(CBr)CCBr)c2c1 (stereo not drawn)	16.7%	6.35%	26.6%	-1.85%	6.2%	34.2%
N#Cc1c(/C=C/c2ccccc2)c2c([nH]c1=S)CCCCC2	0.35%	-17.5%	16.1%	26.8%	16.9%	19.1%
Cc1cc(OC(=O)c2ccc(N)cc2)ccc1C1=NCC(C)S1 (stereo not drawn)	39%	20%	38%	-3.05%	8.3%	0.1%
Cc1cc(N(CCC#N)CCC#N)ccc1/C=C1N=C(/C=C\c2ccccc2)N(c2ccc(C(=O)O)cc2)C\1=O	-3.65%	-45.5%	-16.9%	-6.3%	-16.4%	-26.1%
Cc1c(CCO)sc[n+]1CC(=O)c1ccccc1	-14.5%	-19%	-3.7%	1.55%	2.3%	1%
O=C1Sc2ccccc2C(=O)N2CCCC12 (stereo not drawn)	-20.8%	-8.25%	-11.5%	3.2%	8.2%	-10.2%
CC(=Nc1cccc2ccccc12)c1c(O)cc(C)oc1=O	20.4%	12.2%	15.2%	20.9%	–	14.1%
Cn1c(=O)oc2cc(C(=O)CSC(=S)N3CCCCCC3)ccc21	-18.3%	-33.1%	-17.6%	-14.8%	-4.8%	-7.6%
CCC(=O)OC1=CC(=O)c2ccccc2C1=O	11.6%	12.4%	4.7%	8.6%	-15.5%	12.6%
COC1/C=C/OC2(C)Oc3c(C)c(O)c4c(O)c(c(/C=N/N(C)c5ccc([N+](=O)[O-])cc5[N+](=O)[O-])c(O)c4c3C2=O)NC(=O)C(C)=C/C=C/C(C)C(O)C(C)C(O)C(C)C(OC(C)=O)C1C (stereo not drawn)	10.2%	55.6%	31.5%	63.6%	40.3%	56%
CC(C)C(=O)Nc1cccc([N+](=O)[O-])c1	-2.1%	-8.75%	6.75%	-24.6%	-6.85%	-7.6%
Clc1ccc(CSc2cnnc3c(Br)cccc23)c(Cl)c1	-5.3%	-11.5%	-10.8%	-39.2%	1.8%	0.85%
Cn1cc(/C=C\C(=O)O)c2ccccc21	-10.7%	-0.6%	6.7%	-35.2%	-26.9%	6.4%
CN1C(=O)C2C=CC1c1ccccc12 (stereo not drawn)	-0.75%	-3.95%	-8.8%	-37%	-6.5%	2.55%
Cc1cnc2c(N)nc(-c3ccccc3)nc2n1	8.55%	-2.1%	-6.9%	-39.4%	-5.15%	-0.45%
Clc1cccc(C=NC23CC4CC(CC(C4)C2)C3)c1Cl	-20.2%	-36.5%	-40.3%	-6%	–	-10.2%

From PubChem BioAssay (NCI)
